This note sets out measurements from PubChem BioAssay (Tox21).

Each structure is given as a SMILES string. Values without a mark were called inactive. Records with an inconclusive call do not appear. Calls of active or inactive are those of the source. Unless noted, calls come from the whole dose curve; as a rule, active = well fitted curve in the direction sought with a large enough effect in the repeat runs; inconclusive = weak or mixed curves; inactive = no such curve, though single readings can be large; an effect the other way counts as inactive or inconclusive.

The target in assay [1] is Thyrotropin-releasing hormone receptor (Homo sapiens) (UniProt P34981). As to the kind of experiment: qHTS assay to identify small molecule agonists of the thyrotropin-releasing hormone receptor (TRHR) signaling pathway (AID 1346891; calls by dose curve;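 note: HEK293 cells expressing TRHR with calcium dye readout; series mostly up to about 58 µM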). The gist of the method: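 Overnight-plated (18 h, 37 °C, 5% CO2) TRHR-Hek293 cells; 2 h calcium dye at 37 °C; compound in DMSO; 3-min kinetic fluorescence read.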
(In general: Quantitative high-throughput screening tests each substance at several concentrations.)

The nature of assay [2]: Human pregnane X receptor (PXR) small molecule agonists, qHTS cell viability counter screen (AID 1346977). Note: nearly all actives have a fitted effect of over 50% in size. In a few lines: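 After a 5hr pre-incubation, PXR-Luc HepG2 cells received compounds plus positive control in DMSO and were kept 24hr at 37C. Cell viability was quantified by fluorescence from CellTiter-Fluor added for the final hour.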
A short description of assay [3]: Caspase-3/7 induction in HepG2 cells by small molecules, qHTS assay (AID 1346978). Note: nearly all actives have a fitted effect of over 15% in size. In a few lines: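 Wild-type HepG2 cells, 2,000/well, settled 5 hr at 37 C and 5% CO2, then compound-treated for 17 hr; caspase-3/7 activity read by luminescent Caspase-Glo 3/7 after 30 min at room temperature.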
Assay [4] in a line: Caspase-3/7 induction in CHO-K1 cells by small molecules, qHTS cell viability counter screen (AID 1346979). Note: nearly all actives have a fitted effect of over 35% in size. In a few lines:
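Multiplexed with Caspase-Glo 3/7 in CHO-K1 cells, this counter screen added CellTiter-Fluor after 16hr of compound exposure and recorded fluorescence 1hr later.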

Assay [5] can be described thus: Caspase-3/7 induction in CHO-K1 cells by small molecules, qHTS assay (AID 1346980). Note: nearly all actives have a fitted effect of over 15% in size. The gist of the method: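 Wild-type CHO-K1 cells exposed to compounds for 17hr at 37 C, 5% CO2. Caspase-3/7 activity then measured by Caspase-Glo 3/7 luminescence after 30min at room temperature.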
Assay [6] deals with Nuclear receptor subfamily 1 group I member 2 (Homo sapiens) (UniProt O75469). Kind of assay: Human pregnane X receptor (PXR) small molecule agonists, qHTS assay (AID 1346982). Note: nearly all actives have a fitted effect of over 35% in size. The gist of the method:
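Reporter HepG2 cells expressing PXR-Luc are cultured in charcoal-stripped FBS (5%), treated with compounds for 24 hr at 37 C, and assayed by ONE-Glo luminescence after 30 min at room temperature.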

The target of assay [7] is Cytochrome P450 2D6 (Homo sapiens) (UniProt P10635). As to the kind of experiment: Cytochrome P450 Family 2 Subfamily D Member 6 (CYP2D6) small molecule antagonists: luciferase reporter qHTS assay (AID 1671196). Note: series mostly up to about 120 µM; nearly all actives have a fitted effect of over 50% in size. In a few lines: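 Test chemicals meet CYP2D6 plus proluciferin substrate (10 min, RT); NADPH regenerating solution then drives turnover for 1 h. Detection reagent halts the reaction; luminescence measured after 20 min.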
(In a reporter assay the amount or activity of a reporter protein is the signal.)

The target in assay [8] is Cytochrome P450 2C19 (Homo sapiens) (UniProt P33261). Kind of assay: Cytochrome P450 Family 2 Subfamily C Member 19 (CYP2C19) small molecule antagonists: luciferase reporter qHTS assay (AID 1671197). Note: nearly all actives have a fitted effect of over 65% in size. Note: potency is the fitted concentration of half-maximal effect. In a few lines:
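CYP2C19 P450-Glo, 1536-well qHTS. Cpd + enzyme/proluciferin substrate 10 min RT; + NADPH regen, 37C 1 h; stop with luciferin detection reagent, 20 min RT, luminescence (RLU). Pos ctrl ketoconazole.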

Assay [9] concerns the target Cytochrome P450 2C9 (Homo sapiens) (UniProt P11712). Kind of assay: Cytochrome P450 Family 2 Subfamily C Member 9 (CYP2C9) small molecule antagonists: luciferase reporter qHTS assay (AID 1671198). Note: nearly all actives have a fitted effect of over 50% in size. Note: potency is the fitted concentration of half-maximal effect. In a few lines:
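P450-Glo proluciferin substrate with CYP2C9 enzyme; 10 min RT preincubation, then NADPH regeneration 1 h at 37C; luciferin detection reagent 20 min RT, luminescence in relative luminescence units.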

The target in assay [10] is Cytochrome P450 1A2 (Homo sapiens) (UniProt P05177). As to the kind of experiment: Cytochrome P450 Family 1 Subfamily A Member 2 (CYP1A2) small molecule antagonists: luciferase reporter qHTS assay (AID 1671199). Note: nearly all actives have a fitted effect of over 50% in size. Note: potency is the fitted concentration of half-maximal effect. In a few lines: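 Steps: enzyme-substrate mix dispensed; test compounds and furafylline control pinned in; 10 min room temperature; NADPH regeneration solution added, 1 h; reaction stopped with luciferin detection reagent; luminescence read after 20 min.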

Assay [11] has as its target Voltage-gated inwardly rectifying potassium channel KCNH2 (Homo sapiens) (UniProt Q12809). As to the kind of experiment: Human Ether-a-go-go-Related Gene (hERG) channel small molecule antagonists: fluorescence cell-based qHTS assay (AID 1671200). The gist of the method:
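Cell line hERG-U2OS; dye FluxOR II, 1 h RT dark; Tl+ stimulus; ex 480/em 540 nm, read each second for 2 min.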

Assay [12] concerns the target Cytochrome P450 3A4 (Homo sapiens) (UniProt P08684). Kind of assay: Cytochrome P450 Family 3 Subfamily A Member 4 (CYP3A4) small molecule antagonists: luciferase reporter qHTS assay (AID 1671201). In a few lines:
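Room-temperature assay throughout: 10 min compound–enzyme/substrate preincubation, 1 h reaction after NADPH regeneration solution, 20 min detection. Luciferin formed from proluciferin substrate is quantified by luminescence.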

Assay [13] concerns the target Nuclear receptor subfamily 1 group I member 2 (Rattus norvegicus) (UniProt Q9R1A7). Kind of assay: Rat pregnane X receptor (rPXR) activation by small molecules, qHTS assay (AID 1346983). Note: nearly all actives have a fitted effect of over 20% in size. Particulars: rPXR luciferase reporter cells, One-Glo luminescence, 24 h; max activation: active compounds read high. The gist of the method:
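Cell-based rPXR activation assay: rPXR cells, 2,000 per well, rested 5hr at 37 C, then exposed to compounds in DMSO for 24 hr at 37 C. Luciferase activity read by One-Glo luminescence after 30 min at room temperature.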

Assay [14] deals with Nuclear receptor subfamily 1 group I member 2 (Homo sapiens) (UniProt O75469). Kind of assay: CYP3A4 induction through human pregnane X receptor (PXR) by small molecules, qHTS assay (AID 1346984). Note: nearly all actives have a fitted effect of over 40% in size. In a few lines: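 Induction measured in HepG2-based DPX-2 cells co-expressing human PXR and a CYP3A4 promoter-driven luciferase. After a 24-hour compound exposure, cells received CYP3A4 luciferin substrate at 3uM final for 3 hours, and light output was then recorded.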

Assay [15] has the same target. As to the kind of experiment: Human pregnane X receptor (PXR) activation by small molecules, qHTS assay (AID 1346985). Note: nearly all actives have a fitted effect of over 40% in size. The gist of the method: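 DPX-2 cells (HepG2 co-transfected with a PXR response element and a CYP3A4-promoter luciferase construct) were seeded at 2,000 per well, rested 5 hr at 37C, then exposed to DMSO-dissolved compounds for 24 hr. Activation was read as luciferase luminescence.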

Assay [16] can be described thus: Caspase-3/7 induction in HepG2 cells by small molecules, qHTS cell viability counter screen (AID 1346981). Note: series mostly up to about 92 µM; nearly all actives have a fitted effect of over 30% in size. The gist of the method: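 In this quantitative HTS counter screen, compounds delivered in DMSO were left on unmodified HepG2 cells for 16 hr at 37 C. Viability was then determined fluorometrically with CellTiter-Fluor, in parallel with caspase-3/7 induction in the same wells.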
% is set by controls: 0 for no effect and ±100 for the full control effect.

Sequence of Cytochrome P450 2C9 (Homo sapiens) (P11712 whole entry, looked up): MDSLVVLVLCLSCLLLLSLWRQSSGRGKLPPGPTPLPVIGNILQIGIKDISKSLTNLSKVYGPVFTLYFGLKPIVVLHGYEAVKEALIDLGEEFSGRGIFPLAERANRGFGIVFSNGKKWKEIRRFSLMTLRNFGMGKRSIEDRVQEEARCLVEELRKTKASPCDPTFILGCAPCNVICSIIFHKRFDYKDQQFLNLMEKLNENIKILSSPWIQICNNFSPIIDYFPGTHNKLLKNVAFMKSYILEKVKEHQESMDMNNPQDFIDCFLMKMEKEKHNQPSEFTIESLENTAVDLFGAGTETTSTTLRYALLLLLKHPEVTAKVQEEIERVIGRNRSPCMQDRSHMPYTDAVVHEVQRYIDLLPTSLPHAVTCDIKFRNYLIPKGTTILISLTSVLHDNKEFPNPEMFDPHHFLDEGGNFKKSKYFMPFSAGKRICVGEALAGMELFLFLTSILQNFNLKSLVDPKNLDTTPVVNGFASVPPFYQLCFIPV
Sequence of Cytochrome P450 2D6 (Homo sapiens) (P10635 whole entry, looked up): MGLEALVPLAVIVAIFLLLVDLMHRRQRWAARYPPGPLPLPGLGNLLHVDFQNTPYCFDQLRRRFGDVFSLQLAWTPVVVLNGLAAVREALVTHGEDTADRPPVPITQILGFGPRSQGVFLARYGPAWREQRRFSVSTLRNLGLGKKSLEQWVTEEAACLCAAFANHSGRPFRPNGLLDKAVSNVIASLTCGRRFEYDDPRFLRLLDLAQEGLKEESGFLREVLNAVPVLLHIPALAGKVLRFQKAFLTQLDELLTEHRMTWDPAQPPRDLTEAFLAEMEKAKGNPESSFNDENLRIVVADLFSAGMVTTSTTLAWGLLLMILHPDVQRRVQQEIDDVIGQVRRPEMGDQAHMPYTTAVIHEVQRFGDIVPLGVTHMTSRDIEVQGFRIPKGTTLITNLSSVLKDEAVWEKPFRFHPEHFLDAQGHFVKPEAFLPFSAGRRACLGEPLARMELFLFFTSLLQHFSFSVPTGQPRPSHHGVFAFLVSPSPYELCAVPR
Sequence of Thyrotropin-releasing hormone receptor (Homo sapiens) (P34981 whole entry, looked up): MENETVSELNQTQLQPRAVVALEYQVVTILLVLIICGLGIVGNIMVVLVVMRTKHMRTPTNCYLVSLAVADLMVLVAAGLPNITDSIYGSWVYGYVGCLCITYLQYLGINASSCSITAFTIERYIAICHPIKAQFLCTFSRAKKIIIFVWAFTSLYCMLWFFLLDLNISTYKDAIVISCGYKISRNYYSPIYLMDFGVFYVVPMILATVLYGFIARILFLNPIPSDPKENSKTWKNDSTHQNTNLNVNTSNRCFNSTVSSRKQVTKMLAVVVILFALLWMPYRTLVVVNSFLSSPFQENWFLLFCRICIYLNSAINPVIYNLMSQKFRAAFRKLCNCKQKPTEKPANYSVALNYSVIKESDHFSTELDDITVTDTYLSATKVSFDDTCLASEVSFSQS
Sequence of Cytochrome P450 3A4 (Homo sapiens) (P08684 whole entry, looked up): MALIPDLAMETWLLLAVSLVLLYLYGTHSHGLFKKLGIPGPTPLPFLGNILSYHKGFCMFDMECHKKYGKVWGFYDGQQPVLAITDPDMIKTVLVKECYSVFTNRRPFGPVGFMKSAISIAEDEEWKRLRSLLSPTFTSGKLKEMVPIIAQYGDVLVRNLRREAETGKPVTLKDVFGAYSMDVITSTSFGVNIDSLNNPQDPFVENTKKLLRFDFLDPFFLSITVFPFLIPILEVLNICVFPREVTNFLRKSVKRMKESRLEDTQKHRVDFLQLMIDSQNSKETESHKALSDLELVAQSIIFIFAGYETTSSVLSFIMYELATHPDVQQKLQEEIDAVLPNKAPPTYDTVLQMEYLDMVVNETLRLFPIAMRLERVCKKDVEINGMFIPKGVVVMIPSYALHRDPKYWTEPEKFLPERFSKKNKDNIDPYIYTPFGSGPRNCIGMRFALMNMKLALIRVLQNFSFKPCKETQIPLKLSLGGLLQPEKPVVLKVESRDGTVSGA
Sequence of Voltage-gated inwardly rectifying potassium channel KCNH2 (Homo sapiens) (Q12809 whole entry, looked up): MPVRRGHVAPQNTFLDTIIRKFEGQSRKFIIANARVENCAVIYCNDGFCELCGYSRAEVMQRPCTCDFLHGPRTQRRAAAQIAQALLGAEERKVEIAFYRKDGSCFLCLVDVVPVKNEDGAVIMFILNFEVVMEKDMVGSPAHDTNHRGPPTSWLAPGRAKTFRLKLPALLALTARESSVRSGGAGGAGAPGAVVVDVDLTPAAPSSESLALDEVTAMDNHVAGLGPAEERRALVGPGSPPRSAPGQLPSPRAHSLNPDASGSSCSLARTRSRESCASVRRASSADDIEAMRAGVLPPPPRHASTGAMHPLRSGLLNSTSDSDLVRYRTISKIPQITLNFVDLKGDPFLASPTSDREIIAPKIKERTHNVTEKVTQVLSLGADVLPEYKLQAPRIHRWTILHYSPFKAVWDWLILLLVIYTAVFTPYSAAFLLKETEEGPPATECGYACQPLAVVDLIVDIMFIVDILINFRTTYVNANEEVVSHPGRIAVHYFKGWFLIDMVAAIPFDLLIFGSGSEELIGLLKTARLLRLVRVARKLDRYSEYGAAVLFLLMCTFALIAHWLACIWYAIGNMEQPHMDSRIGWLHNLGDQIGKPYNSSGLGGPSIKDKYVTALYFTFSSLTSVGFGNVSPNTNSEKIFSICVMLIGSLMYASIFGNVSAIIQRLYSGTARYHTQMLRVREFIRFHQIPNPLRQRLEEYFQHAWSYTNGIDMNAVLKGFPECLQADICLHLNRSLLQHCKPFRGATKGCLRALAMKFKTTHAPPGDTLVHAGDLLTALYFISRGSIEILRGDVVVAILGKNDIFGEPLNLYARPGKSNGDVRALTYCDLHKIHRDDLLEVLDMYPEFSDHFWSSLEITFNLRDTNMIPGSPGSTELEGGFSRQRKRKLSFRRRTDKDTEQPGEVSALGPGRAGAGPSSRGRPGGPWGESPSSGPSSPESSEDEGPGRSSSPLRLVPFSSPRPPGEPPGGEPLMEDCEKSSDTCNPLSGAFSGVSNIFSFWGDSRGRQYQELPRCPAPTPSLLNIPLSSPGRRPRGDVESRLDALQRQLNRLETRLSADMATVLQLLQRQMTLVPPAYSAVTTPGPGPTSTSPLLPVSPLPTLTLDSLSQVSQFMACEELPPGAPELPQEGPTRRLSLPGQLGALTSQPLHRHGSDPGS
Sequence of Cytochrome P450 1A2 (Homo sapiens) (P05177 whole entry, looked up): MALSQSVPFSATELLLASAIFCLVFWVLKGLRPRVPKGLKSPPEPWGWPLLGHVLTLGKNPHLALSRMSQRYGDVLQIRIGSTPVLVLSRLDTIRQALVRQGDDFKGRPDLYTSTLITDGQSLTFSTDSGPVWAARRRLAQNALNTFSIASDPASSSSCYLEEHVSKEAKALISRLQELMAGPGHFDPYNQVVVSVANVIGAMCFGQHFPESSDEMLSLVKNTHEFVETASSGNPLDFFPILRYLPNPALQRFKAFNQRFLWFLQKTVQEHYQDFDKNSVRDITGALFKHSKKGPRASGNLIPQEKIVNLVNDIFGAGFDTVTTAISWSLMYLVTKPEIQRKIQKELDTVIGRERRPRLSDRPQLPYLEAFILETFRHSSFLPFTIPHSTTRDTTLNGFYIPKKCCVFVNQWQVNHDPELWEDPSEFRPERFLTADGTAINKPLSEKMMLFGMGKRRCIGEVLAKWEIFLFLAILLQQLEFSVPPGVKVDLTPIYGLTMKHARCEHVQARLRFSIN
Sequence of Cytochrome P450 2C19 (Homo sapiens) (P33261 whole entry, looked up): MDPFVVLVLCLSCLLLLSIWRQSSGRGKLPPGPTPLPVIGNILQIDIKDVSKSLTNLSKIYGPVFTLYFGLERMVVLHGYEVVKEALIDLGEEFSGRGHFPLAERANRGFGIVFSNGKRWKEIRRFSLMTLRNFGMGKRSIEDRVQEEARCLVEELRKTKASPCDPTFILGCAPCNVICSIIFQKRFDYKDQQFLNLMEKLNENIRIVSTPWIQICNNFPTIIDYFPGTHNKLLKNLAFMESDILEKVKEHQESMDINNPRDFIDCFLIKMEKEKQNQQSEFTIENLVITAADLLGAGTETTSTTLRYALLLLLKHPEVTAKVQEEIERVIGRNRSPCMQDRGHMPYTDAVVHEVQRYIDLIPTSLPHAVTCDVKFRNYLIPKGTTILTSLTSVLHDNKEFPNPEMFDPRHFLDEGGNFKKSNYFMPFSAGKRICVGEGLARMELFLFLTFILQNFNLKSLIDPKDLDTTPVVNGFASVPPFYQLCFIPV
Sequence of Nuclear receptor subfamily 1 group I member 2 (Homo sapiens) (O75469 whole entry, looked up): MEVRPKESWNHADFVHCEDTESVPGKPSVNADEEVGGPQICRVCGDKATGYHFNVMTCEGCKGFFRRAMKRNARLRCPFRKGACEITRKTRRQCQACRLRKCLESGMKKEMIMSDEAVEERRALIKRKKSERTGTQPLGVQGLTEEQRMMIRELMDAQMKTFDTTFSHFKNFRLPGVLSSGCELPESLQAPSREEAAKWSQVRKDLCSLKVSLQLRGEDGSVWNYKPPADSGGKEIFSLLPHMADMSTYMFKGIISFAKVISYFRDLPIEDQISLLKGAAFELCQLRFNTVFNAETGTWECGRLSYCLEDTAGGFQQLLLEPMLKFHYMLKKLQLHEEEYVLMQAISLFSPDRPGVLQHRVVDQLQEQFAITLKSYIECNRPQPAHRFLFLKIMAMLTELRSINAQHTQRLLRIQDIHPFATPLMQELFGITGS
Sequence of Nuclear receptor subfamily 1 group I member 2 (Rattus norvegicus) (Q9R1A7 whole entry, looked up): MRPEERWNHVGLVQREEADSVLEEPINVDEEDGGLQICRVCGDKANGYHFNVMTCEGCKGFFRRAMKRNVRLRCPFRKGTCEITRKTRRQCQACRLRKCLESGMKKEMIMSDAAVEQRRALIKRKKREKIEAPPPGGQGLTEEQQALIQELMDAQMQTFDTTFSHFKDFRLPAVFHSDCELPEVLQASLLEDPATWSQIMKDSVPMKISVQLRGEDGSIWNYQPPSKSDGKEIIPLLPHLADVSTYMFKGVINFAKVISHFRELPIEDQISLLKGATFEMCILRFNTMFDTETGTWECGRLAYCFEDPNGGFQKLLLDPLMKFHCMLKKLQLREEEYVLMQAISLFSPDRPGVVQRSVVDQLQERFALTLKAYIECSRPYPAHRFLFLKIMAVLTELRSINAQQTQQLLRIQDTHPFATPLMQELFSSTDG

For `COc1cccc(Br)c1`, the result in [1], in [3] and in [5] was inactive. In addition, the Potency result in [2], in assay [4], in assay [6], in [7], in assay [8] and in assay [9] was “inactive” in each case. Moreover, the Potency entry in [10], in assay [11] and in assay [12] was “inactive” each time.
`Nc1cc(C(Cl)=C(Cl)Cl)c(S(N)(=O)=O)cc1S(N)(=O)=O`: the compound was called inactive in assay [1], in assay [3] and in [5]. The Potency result in assay [2], in assay [4], in assay [6], in assay [14], in assay [15] and in assay [7] was “inactive” in each case. In [11], the Potency result is “inactive”. For the same compound, the max activation in assay [13] is -3.29%.
With `CCCCNc1ccccc1`, the result in assay [1], in assay [3] and in [16] was inactive. Besides, the Potency entry in [2], in [4], in [7], in assay [8], in [9] and in assay [10] was “inactive” throughout. The Potency result in assay [11] and in [12] was “inactive” in each case.
`CC(=O)c1ccc(C)cc1`: the call in [1], in assay [3] and in assay [16] was inactive. Further, the Potency result in [2], in assay [4], in assay [6], in [7], in assay [8] and in assay [9] was “inactive” in each case. Further, the Potency result in assay [10], in assay [11] and in assay [12] was “inactive” throughout.
For the compound `O=C(O)/C=C/c1ccc(/C=C/C(=O)O)cc1`, the outcome in [1], in assay [3] and in assay [5] was inactive. Further, the Potency result in assay [2], in assay [4], in assay [6], in assay [9], in [10] and in assay [11] was “inactive” each time. In addition, the Potency result in [12] was “inactive”. In addition, the Potency in assay [8] was 8.74 µM (active).
Turning to `CC(C)=CCC/C(C)=C/C(=O)O`, the result in [1], in assay [3] and in assay [5] was inactive. The Potency entry in assay [2], in assay [4], in [6], in assay [7], in assay [10] and in assay [11] was “inactive” each time. Further, in assay [12], the Potency result is “inactive”. In addition, the Potency in assay [8] is 39.9 µM (active).
With `C#CC(C)(O)CC(C)C` (centres undefined), the outcome in [1], in assay [3] and in assay [16] was inactive. The Potency result in assay [2], in assay [4], in assay [6], in assay [7], in [8] and in assay [9] was “inactive” each time. For the same compound, the Potency entry in assay [11] and in [12] was “inactive” each time.
Turning to `Cc1c(F)cc2c(=O)c(C(=O)O)cn3c2c1CCC3C` (centres undefined), the call in assay [1], in assay [3] and in [16] was inactive. The Potency result in assay [2], in assay [4], in assay [6], in [7], in [8] and in [9] was “inactive” in each case. Further, the Potency entry in assay [10], in assay [11] and in [12] was “inactive” throughout.
With `CCCc1ccccc1O`, the compound was classed as inactive in [1], in assay [3] and in [5]. Also, the Potency result in [2], in assay [4], in assay [6], in [7], in [8] and in assay [11] was “inactive” throughout. The Potency entry in [12] was “inactive”.
As to `CC12CCC(CC1=O)C2(C)C` (centres undefined), the compound was classed as inactive in [1], in assay [3] and in assay [16]. The Potency result in assay [2], in assay [4], in [6], in assay [7], in assay [8] and in assay [9] was “inactive” each time. Also, the Potency entry in assay [10], in assay [11] and in [12] was “inactive” throughout.
For `CCC(=O)/C=C/c1ccc(OC)cc1`, the outcome in assay [1], in assay [3] and in assay [16] was inactive. In addition, the Potency result in assay [2], in assay [4], in [7], in assay [11] and in assay [12] was “inactive” each time. For the same compound, the Potency is 12.6 µM (active) in assay [8], 39.9 µM (active) in [9] and 20 µM (active) in assay [10].
